Only some compounds are listed: those with a hit (about 21% of all), similar ones and a draw of the others.
Pf growth 96h = P. falciparum growth inhibition at 96 hour, primary screen for plastid delayed-death inhibitors. P. falciparum luciferase reporter growth, 96 h. AID 504834. actives 6.9% (n = 320,000). Potency, µM (titrated, usually from 28.7 µM), for inactives: at the top dose activity change, negative = inhibition, hits mostly inhibitors; note: potency is the fitted concentration of half-maximal effect; % is set by controls: 0 for no effect and ±100 for the full control effect
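Parasite growth measured via integrated firefly luciferase reporter in P. falciparum. Infected erythrocytes at 2% hematocrit, 0.05% parasitemia final were treated 96 hours at 37 C under 5% CO2, and luminescence was read.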
Pf growth 48h = inhibits P. falciparum growth in the first generation, 48 h | P. falciparum luciferase growth in erythrocytes, 48 h | Potency, µM (series often up to 28.7 µM), for inactives: at the top dose activity change, negative = inhibition, hits mostly inhibitors | actives 5.9% (n = 310,000) | AID 504832; note: potency is the fitted concentration of half-maximal effect; % is set by controls: 0 for no effect and ±100 for the full control effect
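In quantitative HTS format, infected erythrocytes bearing luciferase-reporter parasites were treated for a single generation at 37 C. Luminescence after adding detection reagent served as the growth measure.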
NS1 function inh = inhibitors of influenza NS1 protein function | AID 2326 | actives 0.4% (n = 270,000) | Potency, µM (highest dose often 46.1 µM), for the others: at the highest dose activity, positive = more growth; calls by dose curve; note: potency is the fitted concentration of half-maximal effect; actives are rising curves; nearly all actives have a fitted effect of over 50% in size
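Compounds were scored for reversing the slow growth caused by influenza A NS1 in S. cerevisiae, measured by optical density at 600 nm. Assay medium contained 2% galactose at pH 6.0; NS1-free yeast of the same strain were the positive control.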
Shiga toxin inh = blocks Shiga toxin action in Vero cells; Vero cells, Shiga toxin protein synthesis inhibition reporter; actives 9.2% (n = 290,000); inhibition, % at 38.7 µM; AID 2315; in the data active = inhibition mostly above about 28%, no sharp cut-off; inactive = mostly below about 43%; note: 0% is about no effect
Cycloheximide cs = affects cycloheximide protein synthesis inhibition readout, counter-screen. actives 12% (n = 300,000). max response, %. cell reporter, cycloheximide protein synthesis inhibition counterscreen; in the data active = max response mostly above about 13%, no sharp cut-off; inactive = mostly below about 14%; note: read at 38.3 µM for the half of the compounds with a filed dose; 0% is about no effect
Sm TGR inh = inhibitors of Schistosoma mansoni thioredoxin glutathione reductase; Q962Y6; purified TGR, DTNB reduction, TNB absorbance 405 nm; Potency, µM (highest dose often 114 µM), inactives show at the top dose activity change, negative = inhibition, most hits filed as inhibitors; actives 3% (n = 360,000); AID 485364; note: potency is the fitted concentration of half-maximal effect; % is set by controls: 0 for no effect and ±100 for the full control effect; nearly all actives have a fitted effect of over 60% in size
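Kinetic colorimetric format: TGR-catalysed, NADPH-driven DTNB reduction monitored via TNB absorbance. Enzyme dispensed at 20 nM; compound exposure 15 min at room temperature before reaction start.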
* marks the source's active call; other numbers are inactive results; i = inactive; u = inconclusive; x = not tested or not shown. Unless noted, calls come from the whole dose curve; as a rule, active = well fitted curve in the direction sought with a large enough effect; inconclusive = small, poorly fitted or top-dose-only effect, or another doubt; inactive = no such curve, though single readings can be large; an effect the other way counts as inactive or inconclusive.

SMILES | Pf growth 96h | Pf growth 48h | NS1 function inh | Shiga toxin inh | Cycloheximide cs | Sm TGR inh
CCN1CCN(c2cc(=O)n(Cc3ccc(F)cc3)c(=O)[nH]2)CC1 | 58% | 38% | x | -1 | 7 | -33%
CC1CN(c2nc3ccccn3c(=O)c2/C=C(\C#N)C(=O)N2CCOCC2)CC(C)O1 (stereo unspecified) | u | 0% | 4% | -6 | -1 | 7%
Cc1cc(NC(=O)CCSc2ccccc2)no1 | 33% | 29% | 4% | 36* | 24* | 8%
CCOC(=O)N1CCN(S(=O)(=O)c2cc(Br)cc3c2N(C(=O)CC)CC3)CC1 | x | 11% | -2% | 5 | -3 | -1%
COC(=O)C1=C(c2ccc(F)cc2OCc2ccccc2)C[C@@H]2CC[C@H]1N2C(=O)NCCc1ccc(F)cc1 | u | 12µM* | x | x | x | 3%
C=CCNC(=O)C1CC(=O)N(c2ccc(OCc3ccc(F)cc3)cc2)C1 (stereo unspecified) | 12µM* | 156% | 6% | 72* | 47* | 13%
CCC(C)Nc1ncnc2c1cnn2-c1ccc(F)cc1 (stereo unspecified) | x | x | x | x | x | -7%
CSc1ccc(-c2nc3ccc(C)cn3c2Nc2ccccc2C)cc1 | x | x | x | x | x | 4%
CC1CCN(S(=O)(=O)N2CCC(C(=O)NCc3ccccc3Cl)CC2)CC1 | x | x | x | x | x | 8%
c1ccc(-c2cnc(CSc3ncnc4sccc34)o2)cc1 | 25% | -1% | -62% | 9 | 23 | 10µM*
COCC(=O)N1CCC(n2nnc3cc(C(F)(F)F)ccc32)CC1 | 5.2µM* | 20% | -1% | -4 | 6 | -18%
Cc1cc(-c2ccc(C)c(S(=O)(=O)NCCC(C)N3CCCCCC3)c2)on1 (stereo unspecified) | -17% | 12% | -3% | -15 | 2 | -3%
COc1ccc(-c2noc(N3CCC(C(=O)Nc4ccc(F)cc4)CC3)n2)cc1 | -5% | -18% | 7% | 4 | -2 | 3%
O=C(O)CC1Oc2ccc(Cl)cc2NC1=O (stereo unspecified) | 5.2µM* | 11% | -3% | 4 | -4 | -1%
Cc1ccc(-c2ccccc2NC(=O)CCl)o1 | u | u | -30% | 51 | 16* | 32µM*
COC(=O)C1=C(N)Oc2cc(C)[nH]c(=O)c2C1c1cc(OC)c(OC)c(OC)c1 (stereo unspecified) | -9% | 10µM* | 8% | -5 | -4 | -10%
COC(=O)CCN(c1ccccc1)S(=O)(=O)c1cc(-c2cc(C)no2)ccc1OC | 10µM* | u | -14% | -4 | -3 | 2%
Cc1nc(S(=O)(=O)Cc2ccccc2)nc2c1CCC2 | 0% | 1% | 3% | 20 | 10 | x
CC(=O)c1c(C)[nH]c(C(=O)OCC(=O)N2c3ccccc3NC(=O)C2(C)C)c1C | u | -25% | -6% | -3 | -2 | -4%
O=C(NC1CCCCCC1)C(Cc1ccccc1)n1cccc1 (stereo unspecified) | -6% | u | -2% | -9 | -1 | -6%
CC(OC(=O)c1ccc2c(=O)n3c(nc2c1)CCCCC3)C(N)=O (stereo unspecified) | 38% | 32% | 6% | -7 | 1 | -3%
Cc1ccccc1N1CN(Cc2ccco2)CNC1=S | i | 5% | 6% | 10 | -1 | 10%
O=C(NCc1ccco1)Nc1ccc(OC(F)(F)F)cc1 | u | u | -38% | 20 | 18* | 17%
Cc1nnsc1-c1onc(C)c1C(=O)O/N=C/c1ccc(Cl)cc1 | 32% | 53% | -2% | -8 | 1 | 1%
Cc1cccc(N=c2c([N+](=O)[O-])nn(-c3ccc(Cl)cc3)n2O)c1 | -19% | u | -4% | 35 | 20* | -8%
SMILES | Pf growth 96h | Pf growth 48h | NS1 function inh | Shiga toxin inh | Cycloheximide cs | Sm TGR inh
CC(C)c1nnc(NC(=O)CCS(=O)(=O)c2ccccc2)s1 | 18% | 0% | -2% | 44* | 9 | 18µM*
CN(C)[C@@H]1C(=O)C(C(N)=O)=C(O)[C@@]2(O)C(=O)C3=C(O)c4c(O)cccc4[C@@](C)(O)C3C[C@@H]12 (stereo partly specified) | 2.1µM* | 7.4µM* | x | x | x | -21%
C=CCn1c(-c2ccccc2)c[nH]c1=S | u | 82% | u | 78* | 50* | 1%
CC12CN3CCN(CC(C3)/C1=N/NC(=O)Nc1ccccc1)C2 | u | 42% | 5% | 37 | 25* | 0%
O=C(/C=C/c1ccco1)N1CCN(C/C=C/c2ccccc2)CC1 | u | -9% | -1% | 9 | 5 | 40µM*
CCc1ccccc1NC(=O)COc1cccc(-n2cnnn2)c1 | -18% | -5% | 18% | -7 | -1 | -8%
COC(=O)c1ccc(CC(C(=O)c2ccccc2)N(C)C)cc1 (stereo unspecified) | u | x | -2% | 107* | 48* | -23%
COc1cccc(N2CCN(C3CC(=O)N(c4ccc(F)c(Cl)c4)C3=O)CC2)c1 (stereo unspecified) | x | 19% | -5% | -7 | 5 | 50µM*
Cc1ccc(C)c(Cc2c(C)nc(C)[nH]c2=O)c1 | u | 4% | 10% | -9 | -3 | -2%
CCOC(=O)C(C)Sc1nc(-c2cccs2)ccc1C#N (stereo unspecified) | 20% | -15% | -9% | 104 | 25* | u
N#Cc1c(-c2cccs2)cc(-c2ccccn2)nc1N | 9.3µM* | -6% | -9% | 49 | 1 | 8%
COC(=O)C1=C(c2ccc(F)cc2OCc2ccccc2)C[C@@H]2CC[C@H]1N2C | u | u | x | x | x | -4%
CCC[C@@H]1C[C@@H](C(=O)N[C@@H]([C@H]2O[C@H](SC)[C@H](O)[C@@H](O)[C@H]2O)[C@@H](C)O)N(C)C1 | 0.17µM* | 2.7µM* | x | -5 | 5 | x
O=[N+]([O-])c1ccc(OCCCCN2CCc3ccccc3C2)cc1 | u | 9% | 19% | 7 | -2 | 5%
CC(=O)N1CCN(c2ccc(NC(=O)c3ccc(Br)o3)cc2Cl)CC1 | u | u | -8% | 27 | 28* | u
Nc1cc(=O)[nH]c(SCc2ccc(Cl)cc2)n1 | -1% | u | 1% | 33 | -1 | -16%
Cc1cc(-c2ccc(C)c(S(=O)(=O)N(C)c3ccc(C)c(C)c3)c2)on1 | x | x | x | x | x | 6%
COc1ccc(Cl)cc1NC(=O)c1cc(-c2cc(C)ccc2O)n[nH]1 | 2.3µM* | 1.9µM* | -5% | 27 | 10 | -3%
O=C(N/N=C\c1ccc([N+](=O)[O-])o1)c1cncc(Br)c1 | u | u | -55% | -22 | -3 | 35µM*
COc1ccc(C2NCc3ccccc3-n3cccc32)cc1 (stereo unspecified) | -3% | x | -1% | -18 | -5 | 0%
Cc1ccc(/C=C/c2nc3ccccc3[nH]2)cc1 | x | x | x | x | x | -6%
CCCOc1ccc(C(=O)CCN2CCCCC2)cc1 | x | 13% | -43% | -11 | 5 | 0.32µM*
CC(=C/C(=O)O)/C=C/c1ccc(Cl)o1 | 2% | 16% | -12% | 78* | 50* | 0%

High-throughput results from PubChem BioAssay.
